KDM5B inhibitor = KDM5B demethylase inhibition | KDM5B demethylase, FDH-coupled NADH fluorescence (FDH is formaldehyde dehydrogenase) | Potency, µM (doses to about 57.7 µM), most hits filed as inhibitors | actives 2.6% (n = 220,000) | AID 1347165; active means well fitted inhibition curve with a large enough effect; further: 0% is about no effect; nearly all actives have a fitted effect of over 70% in size
Target sequence (Q9UGL1 whole entry, looked up): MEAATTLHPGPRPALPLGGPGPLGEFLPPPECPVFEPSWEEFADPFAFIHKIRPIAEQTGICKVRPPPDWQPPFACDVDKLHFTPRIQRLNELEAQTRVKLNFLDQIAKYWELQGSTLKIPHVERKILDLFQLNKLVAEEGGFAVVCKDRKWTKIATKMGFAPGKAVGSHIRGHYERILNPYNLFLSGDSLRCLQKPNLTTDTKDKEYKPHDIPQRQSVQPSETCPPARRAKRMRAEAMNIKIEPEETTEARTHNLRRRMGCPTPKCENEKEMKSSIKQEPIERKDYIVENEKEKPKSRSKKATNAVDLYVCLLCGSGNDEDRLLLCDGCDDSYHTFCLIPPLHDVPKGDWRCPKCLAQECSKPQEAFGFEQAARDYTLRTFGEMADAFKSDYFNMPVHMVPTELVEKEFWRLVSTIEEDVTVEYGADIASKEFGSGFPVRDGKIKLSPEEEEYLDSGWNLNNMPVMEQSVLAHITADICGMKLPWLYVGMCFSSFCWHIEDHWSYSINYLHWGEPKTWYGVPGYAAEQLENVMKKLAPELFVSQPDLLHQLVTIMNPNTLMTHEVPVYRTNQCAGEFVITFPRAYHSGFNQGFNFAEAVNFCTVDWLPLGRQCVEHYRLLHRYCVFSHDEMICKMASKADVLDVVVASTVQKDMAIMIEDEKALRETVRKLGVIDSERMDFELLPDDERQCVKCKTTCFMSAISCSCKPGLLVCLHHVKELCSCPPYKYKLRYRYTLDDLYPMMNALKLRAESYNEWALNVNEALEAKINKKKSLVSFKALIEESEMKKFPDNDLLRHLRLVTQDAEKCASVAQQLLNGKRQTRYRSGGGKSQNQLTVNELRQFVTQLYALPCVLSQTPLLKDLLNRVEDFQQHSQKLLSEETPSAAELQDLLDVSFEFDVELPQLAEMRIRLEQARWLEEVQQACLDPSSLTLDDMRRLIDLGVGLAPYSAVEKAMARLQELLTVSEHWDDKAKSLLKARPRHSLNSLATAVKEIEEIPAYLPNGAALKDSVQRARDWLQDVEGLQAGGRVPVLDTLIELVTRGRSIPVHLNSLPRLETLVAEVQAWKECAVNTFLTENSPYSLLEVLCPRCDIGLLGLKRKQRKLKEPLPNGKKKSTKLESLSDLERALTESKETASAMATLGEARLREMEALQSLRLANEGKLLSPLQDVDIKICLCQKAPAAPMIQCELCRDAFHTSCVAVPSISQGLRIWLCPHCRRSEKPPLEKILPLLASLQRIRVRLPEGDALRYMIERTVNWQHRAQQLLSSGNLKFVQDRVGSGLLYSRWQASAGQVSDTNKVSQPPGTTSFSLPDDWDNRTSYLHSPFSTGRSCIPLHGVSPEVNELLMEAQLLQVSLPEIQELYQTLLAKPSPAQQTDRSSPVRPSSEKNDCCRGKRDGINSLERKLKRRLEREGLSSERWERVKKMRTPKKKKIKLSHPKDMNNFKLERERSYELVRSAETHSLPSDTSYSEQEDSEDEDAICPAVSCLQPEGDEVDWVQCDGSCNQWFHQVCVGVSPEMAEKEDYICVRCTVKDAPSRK
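Compound dilutions met 200 nM (final) KDM5BΔAP for 10 min at room temperature before substrate addition. The substrate mix held 12.5 µM H3K4me3 with cofactors 25 µM α-ketoglutarate and 50 µM Fe²⁺. NADH signal gain over 30 min defined activity.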
An asterisk follows results filed as active; ! = not confirmed by another sample. Many of the other results were omitted from the sample, so hits are more common in it than they were. Potency means the concentration at half of the fitted maximal effect.

For CS(=O)(=O)NC(=O)c1ccc(Br)cc1F the results were KDM5B inhibitor inactive.
Screening O=C1Nc2ccc(-c3ccccc3F)cc2C(=O)N2C[C@@H](NS(=O)(=O)c3ccc(F)cc3)C[C@@H]12 returned KDM5B inhibitor inactive.
Screening Cc1cccc(-c2nnn3c2nc(NCCC(C)C)c2ccccc23)c1 returned KDM5B inhibitor inactive.
For C=CCNC(=O)c1cc(-c2ccc3c(c2)OCO3)on1 the results were KDM5B inhibitor inactive.
O=C(/C=C/c1cccc([N+](=O)[O-])c1)c1cccc2ccccc12 was read as KDM5B inhibitor inactive.
Screening COc1ccccc1CC(=O)Nc1cnc(-c2cccnc2)nc1 returned KDM5B inhibitor inactive.
For COc1ccc(-c2cc(C[C@H]3CNCC[C@H]3CC(=O)N3CCCCC3)no2)cc1 the results were KDM5B inhibitor inactive.
Cc1c(Cl)cccc1-n1ncc2c1NC(=O)CC21C(=O)N(CC(N)=O)c2ccccc21 (centres undefined) was read as KDM5B inhibitor inactive.
CCOc1ccc(C(=O)N2CCC3(CC2)N=C(c2ccc(Cl)cc2)NO3)cc1 was read as KDM5B inhibitor 28µM*.
CCNC(=O)Cc1c[nH]c2ncc(-c3cccnc3OC)cc12 was read as KDM5B inhibitor 40µM*.
Screening O=C(/C=C/c1ccccc1OCc1cccnc1)c1ccc(N2CCOCC2)cc1 returned KDM5B inhibitor inactive.
For Cc1nc(-c2ccccc2OC2CN(C(=O)c3ccoc3)C2)no1 the results were KDM5B inhibitor inactive.
Cc1ccccc1CNC(=O)c1cc2c(s1)CCCC2 was read as KDM5B inhibitor inactive.
O=C(CSc1nnc(-c2ccncc2)n1-c1ccccc1)Nc1ccc(F)cc1 was read as KDM5B inhibitor inactive.
O=C(NCCN1CCCCCC1)c1ccc(CN2CC(=O)N3CCCCC3C2=O)cc1 (centres undefined) was read as KDM5B inhibitor inactive.
For O=C(CCNc1cnc2cnccn12)NCc1ccc(F)c(Cl)c1 the results were KDM5B inhibitor 25µM*.
c1ccc(-c2noc(-c3ccn4c(CN5CCc6ccccc6C5)nnc4c3)n2)cc1 was read as KDM5B inhibitor 32µM*.
CN(C)C[C@@H]1CN(S(C)(=O)=O)C[C@H]1NC(=O)c1c[nH]c2ccccc12 was read as KDM5B inhibitor inactive.
Screening O=C(NCc1ccc(Cl)cc1)c1ccn2nccc2c1 returned KDM5B inhibitor 35µM*.
Screening CC(C)n1cc2cc(C(=O)NCc3ccccn3)sc2c1 returned KDM5B inhibitor 25µM*.
CN(C)CCOC(=O)NCCCCNC(=O)OCCN(C)C was read as KDM5B inhibitor inactive.
`CCc1nc2nccc(-c3ccc(OC)cc3F)n2n1` gave KDM5B inhibitor inactive.
CCOc1ccccc1NC(=O)CC1CCCN(c2cnn(CCOC)c(=O)c2)C1 (centres undefined) was read as KDM5B inhibitor inactive.
Screening CC#CCn1cc2c3c(cccc31)[C@H](CC(C)C)N[C@H](C(=O)NCc1ccc(OC)cc1)C2 returned KDM5B inhibitor inactive.
`Cc1nnc(CSc2nnc(-c3ccc(Br)cc3)n2CCc2ccccc2)o1` gave KDM5B inhibitor inactive.
Screening O=C(Nc1c[nH]ccc1=O)c1cc(-c2ccccc2)nc2ccccc12 returned KDM5B inhibitor inactive.
Screening O=C(NCc1ccccc1F)C1(Cc2nc3ccccc3s2)CCCC1 returned KDM5B inhibitor inactive.
CCCc1ccc2oc(C(=O)N(C)CCC3CCCCO3)c(C)c2c1 (centres undefined) was read as KDM5B inhibitor inactive.
Screening O=C(NCc1ccc(C(=O)N2CCCCCC2)cc1)c1cc2ccccc2oc1=O returned KDM5B inhibitor inactive.
For COc1ccc2cc(C(=O)c3cc4ccc(OC)cc4oc3=O)c(=O)oc2c1 the results were KDM5B inhibitor inactive.
`O=C(NCC1CCCO1)c1cnc2c(c1)N(C(=O)CCc1ccccc1)CCC2` (centres undefined) gave KDM5B inhibitor inactive.
Screening C/C(=N\N(c1ccccc1)c1ccccc1)c1ccc([N+](=O)[O-])cc1 returned KDM5B inhibitor inactive.
Screening COc1cc(F)cc(-c2cnc3[nH]cc(CC(=O)N4CCOCC4)c3c2)c1 returned KDM5B inhibitor 35µM*.
For Cc1noc(C)c1-c1cc2c(cc(C)n2CCN(C)C)c(-c2ccccc2O)n1 the results were KDM5B inhibitor 32µM*.
For COc1cccc(NC(=O)C2(C)CCc3cnc(N4CCOCC4)nc32)c1 (centres undefined) the results were KDM5B inhibitor 28µM*.
`CCC(Sc1nc2ncccc2[nH]1)C(=O)Nc1cccc(OC)c1` (centres undefined) gave KDM5B inhibitor inactive.
Screening Cn1cccc1C(=O)NCc1nnc2ccc(-c3ccccc3)nn12 returned KDM5B inhibitor inactive.
For Cc1c(NC(=O)/C=C/c2cn(-c3ccccc3)nc2-c2ccc(F)cc2)c(=O)n(-c2ccccc2)n1C the results were KDM5B inhibitor inactive.
For Cc1nnc(-c2cc(-c3ccc(CO)cc3)ccn2)n1CCc1ccccc1 the results were KDM5B inhibitor inactive.
Cc1ccc(C)c(N(C)C(=O)C2CCN(c3ncnc4c3nc3n4CCCCC3)CC2)c1 was read as KDM5B inhibitor inactive.
For Cc1cc(C(F)(F)F)nc(CCNC(=O)C2NCCc3[nH]cnc32)n1 (centres undefined) the results were KDM5B inhibitor inactive.
Screening CC(C)n1nc(OC(C)(C)C(=O)NC2CCOCC2)c2cc(CN3CCOCC3)ccc21 returned KDM5B inhibitor 32µM*.
Screening COc1cc(Cl)ccc1C(=O)N[C@@H]1CN(c2ncccn2)C[C@H]1CN(C)C returned KDM5B inhibitor 28µM*.
`c1ccc(Nc2cc3c(cn2)CN(Cc2cnc[nH]2)CCN3)cc1` gave KDM5B inhibitor inactive.
`Cc1ccc2nc(C)cc(C(=O)NCc3ccc4c(c3)OCO4)c2c1` gave KDM5B inhibitor inactive.
CCN(CC)C(=O)Cn1cc(SCC(=O)Nc2ccc(C)cc2)c2ccccc21 was read as KDM5B inhibitor inactive.
For O=C1Nc2ccc(Br)cc2C(=O)N2CCN(C(=O)c3cccnc3)C[C@H]12 the results were KDM5B inhibitor inactive.
For COc1ccc(C2Cn3cnc(C(=O)N4CCC(C(=O)Nc5ccccc5OC)CC4)c3CO2)cc1 (centres undefined) the results were KDM5B inhibitor inactive.
For Cn1c(=O)[nH]c(=O)c2c1nc(SCC(=O)Nc1ccccc1)n2Cc1cccc(Cl)c1 the results were KDM5B inhibitor inactive.
For O=C(Nc1nn(Cc2ccccc2)c2cccc(N3CCOCC3)c12)c1ccncc1 the results were KDM5B inhibitor inactive.
Cc1ccc(-c2noc([C@@H]3CCCN3C(=O)c3ccccn3)n2)cc1 was read as KDM5B inhibitor inactive.
Screening O=C(c1nc(-c2ccc(Cl)cc2)n2c1CCCCC2)N1CCN(c2ccccc2F)CC1 returned KDM5B inhibitor inactive.
For O=C(NCc1ccc(-n2cncn2)cc1)C1NCCc2[nH]cnc21 (centres undefined) the results were KDM5B inhibitor inactive.
Screening O=C(C1=NN[C@@H]2C(=O)N(c3ccccc3C(F)(F)F)C(=O)[C@H]12)c1cnccn1 returned KDM5B inhibitor inactive.
